Assay outcomes (PubChem BioAssay)
NOD2 RIPK2 PPI – NOD2-RIPK2 protein interaction inhibition; CHO BLA complementation NOD2-RIPK2, CCF4 ratio; inhibition, % at 4.98 µM; actives 0.38% (n = 360,000); AID 624267; in the data active = inhibition above about 21%;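 note: 0% = vehicle only and 100% = reference blocker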
Granule exo inh – blocks lytic granule exocytosis; TALL-104 LAMP-1 surface exposure, flow cytometry; cells stimulated with thapsigargin and PMA; inhibition, % at 10 µM; actives 0.66% (n = 360,000);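 active = inhibition above about 55%, limit read from the data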
ABHD5-PLIN5 inh – ABHD5-PLIN5 protein interaction inhibition | Split G. princeps luciferase complementation, luminescence, 4 h | inhibition, % at 4 µM | actives 0.78% (n = 360,000);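 active = inhibition above the mean inhibition across every tested compound plus 3 SD, cut at about 22% in these data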;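 note: 0% = DMSO only wells and the 100% control is not disclosed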
TLR4 MyD88 comp – inhibitors of human TLR4-MyD88 binding | AID 861 | actives 0.18% (n = 200,000) | inhibition, % at 8.4 µM | HeLa CL3-4 TLR4/MyD88 BLA complementation, FRET ratio | O00206+Q99836; in the data active = inhibition above about 25%;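 note: 0% = vehicle and 100% = reference inhibitor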
TLR9-MyD88 block – blocks human TLR9 binding to MyD88; Q9NR96+Q99836; CHO BLA complementation TLR9-MyD88, CCF4 FRET ratio; inhibition, % at 4.98 µM; actives 0.21% (n = 340,000);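 active = inhibition above the mean over all tested compounds plus 3 SD, cut at about 21% in these data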;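 note: 0% = DMSO only wells and 100% = clavulanate BLA inhibitor control wells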
Target sequence (Q99836 whole entry, looked up): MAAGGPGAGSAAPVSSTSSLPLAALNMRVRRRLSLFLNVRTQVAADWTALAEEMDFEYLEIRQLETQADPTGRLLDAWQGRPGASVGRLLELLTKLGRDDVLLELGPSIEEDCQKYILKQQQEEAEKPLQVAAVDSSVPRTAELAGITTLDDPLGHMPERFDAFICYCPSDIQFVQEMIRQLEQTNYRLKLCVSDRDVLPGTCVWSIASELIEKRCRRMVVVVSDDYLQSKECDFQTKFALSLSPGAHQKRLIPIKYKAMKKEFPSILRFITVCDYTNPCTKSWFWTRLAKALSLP
Target sequence (Q9NR96 whole entry, looked up): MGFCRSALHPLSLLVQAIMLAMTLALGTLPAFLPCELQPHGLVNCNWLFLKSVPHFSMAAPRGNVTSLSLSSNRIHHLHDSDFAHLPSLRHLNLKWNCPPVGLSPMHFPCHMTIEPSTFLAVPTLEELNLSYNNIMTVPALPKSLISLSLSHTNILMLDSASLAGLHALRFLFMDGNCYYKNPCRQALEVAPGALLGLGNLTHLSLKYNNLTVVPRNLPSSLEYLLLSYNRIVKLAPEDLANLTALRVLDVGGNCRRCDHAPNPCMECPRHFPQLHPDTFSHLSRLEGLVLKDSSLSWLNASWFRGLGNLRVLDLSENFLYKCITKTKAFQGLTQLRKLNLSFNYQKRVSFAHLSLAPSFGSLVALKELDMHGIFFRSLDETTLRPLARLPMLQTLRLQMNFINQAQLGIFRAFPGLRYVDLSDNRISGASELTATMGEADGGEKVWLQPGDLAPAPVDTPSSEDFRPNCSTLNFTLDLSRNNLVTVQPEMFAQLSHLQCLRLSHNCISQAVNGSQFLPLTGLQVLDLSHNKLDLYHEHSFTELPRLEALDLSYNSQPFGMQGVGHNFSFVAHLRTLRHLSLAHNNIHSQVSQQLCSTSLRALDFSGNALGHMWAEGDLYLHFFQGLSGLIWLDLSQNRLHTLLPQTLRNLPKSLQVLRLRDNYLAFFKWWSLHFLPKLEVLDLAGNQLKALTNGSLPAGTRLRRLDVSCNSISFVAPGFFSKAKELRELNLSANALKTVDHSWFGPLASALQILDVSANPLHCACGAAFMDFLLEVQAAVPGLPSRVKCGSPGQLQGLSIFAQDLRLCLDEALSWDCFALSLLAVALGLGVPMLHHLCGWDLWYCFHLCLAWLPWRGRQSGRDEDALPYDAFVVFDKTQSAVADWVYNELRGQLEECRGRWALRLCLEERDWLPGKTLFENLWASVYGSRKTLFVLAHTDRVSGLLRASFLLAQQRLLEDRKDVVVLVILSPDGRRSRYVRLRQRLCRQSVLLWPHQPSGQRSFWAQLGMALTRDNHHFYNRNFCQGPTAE
B2AR ag – agonists of human beta-2 adrenergic receptor inducing internalization; response, % (test concentration not listed); AID 504454; Am2.2-beta2AR cells, FAP receptor internalization, flow cytometry; P07550; actives 0.43% (n = 340,000);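 active = response above a set limit, near 3 SD of response in nonfluorescent compounds, cut at about 42% in these data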
NOD2 RIPK2 conf – NOD2-RIPK2 interaction inhibition confirmed; shares compounds with NOD2 RIPK2 PPI; AID 624370; CHO cells, NOD2-RIPK2 BLA complementation, CCF4 FRET; actives 70% (n = 1,200); inhibition, % at 4.98 µM;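 active = mean inhibition across replicates above a set limit taken from the earlier primary screen, cut at about 21% in these data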;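 note: 0% = DMSO-only wells and the high end = clavulanate BLA-blocked wells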
NOD2 BLA counter – hits BLA reporter in NOD2-RIPK2 inhibitor counterscreen. actives 57% (n = 1,200). shares compounds with NOD2 RIPK2 PPI. inhibition, % at 4.98 µM. AID 624371. CHO BLA reporter, CCF4 FRET ratio;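 active = mean inhibition above the low-control mean inhibition plus three low-control SD, cut at about 11% in these data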;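 note: 0% = DMSO only wells and 100% = clavulanate high control wells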
* = called active by the depositor; / = no result shown. In the library only some 2% were active in any assay of this set; here they are far more common.

SMILES | NOD2 RIPK2 PPI | Granule exo inh | ABHD5-PLIN5 inh | TLR4 MyD88 comp | TLR9-MyD88 block | B2AR ag | NOD2 RIPK2 conf | NOD2 BLA counter
COCCN(CCOC)Cc1cc(=O)oc2cc(C)cc(C)c12 | -1 | -3 | 6 | / | / | / | / | /
O=C(COc1ccc2ccccc2c1Br)N1CCCCC1 | -1 | -2 | -7 | / | 8 | -8 | / | /
O=[N+]([O-])c1cc(S(=O)(=O)Oc2ccccc2)ccc1Cl | 58* | 80* | 4 | / | 16 | 41 | 16 | 1
COc1ccccc1N1C(=O)C2C(C(=O)c3ccccc3)=NN(c3ccc(Br)cc3)C2C1=O (configuration not stated) | 25* | -19 | 3 | / | / | -43 | 81* | 83*
COc1ccc(C(C(=O)Nc2ccc3c(c2)OCCO3)n2c(=O)c(-c3cc4ccccc4[nH]3)nc3ccccc32)cc1 (configuration not stated) | 45* | 10 | 18 | / | / | / | 43* | 65*
Cc1ccc(N2CCN(C(C(=O)Nc3c(C)cccc3C)c3ccccc3OC(F)(F)F)CC2)cc1 (configuration not stated) | -6 | 5 | -6 | / | / | / | / | /
COc1ccc(NC(=O)CSc2nc3cccnc3n2C)cc1 | 32* | 0 | -4 | -14 | -4 | 0 | 11 | -4
Cc1cccc(C)c1NC(=O)C(c1ccncc1)n1c(=O)c(-c2cc3ccccc3[nH]2)nc2ccccc21 (configuration not stated) | 47* | 11 | 8 | / | / | / | 44* | 63*
Cc1ccc(CNS(=O)(=O)c2c(C(=O)N3CCCCCC3)c(C)n(C)c2C)cc1 | 54* | -3 | 4 | / | 3 | 3 | -1 | 0
Cc1c(Cl)cccc1NC(=S)NCc1ccc(Cl)cc1 | 22* | 0 | -7 | 1 | -13 | 4 | -6 | -3
O=C(N/C(=C/c1ccc([N+](=O)[O-])cc1)C(=O)N1CCOCC1)c1ccco1 | -3 | 1 | 0 | / | -10 | -1 | / | /
COc1cc(/C=C2/C(=N)N3C(=NC2=O)SN=C3S(C)(=O)=O)ccc1OS(=O)(=O)c1ccc(C)cc1 | 23* | 0 | -13 | / | 9 | -8 | -2 | -9
O=C(c1ccc(CSc2ccc(Cl)cc2)o1)N1CCOCC1 | -4 | 6 | 0 | / | / | / | / | /
O=C(NCc1ccccc1)C(CCc1ccccc1)n1c(=O)c(-c2cc3ccccc3[nH]2)nc2ccccc21 (configuration not stated) | 50* | 4 | 10 | / | / | / | 46* | 69*
Cc1cccc(C)c1NC(=O)C(c1ccc(C#N)cc1)n1c(=O)c(-c2cc3ccccc3[nH]2)nc2ccccc21 (configuration not stated) | 58* | 2 | 3 | / | / | / | 55* | 74*
COc1ccc(CNC(=O)COc2cc(=O)n(C)c3ccccc23)cc1 | 25* | -4 | -3 | -2 | -14 | -15 | -2 | -3
O=C(Nc1ccc2ccccc2c1)C(C1CC1)n1c(=O)c(-c2cc3ccccc3[nH]2)nc2ccccc21 (configuration not stated) | 45* | 9 | -10 | / | / | / | 41* | 66*
CCn1nc(C)cc1-c1nnc(SCC(=O)Nc2ccccc2)n1CCCOC | 3 | 4 | 3 | / | 10 | 1 | / | /
Cc1nc2ccccc2c(=O)n1NC(=O)COc1ccccc1 | -5 | 7 | 0 | -8 | 4 | 1 | / | /
CC(C)CC(C(=O)OCC(=O)Nc1cccc(Cl)c1)N1C(=O)C2CC=CCC2C1=O (configuration not stated) | 22* | 21 | -3 | 7 | 0 | 14 | -2 | -3
COc1ccc(S(=O)(=O)NC(=O)C2(C)CCN2C(=O)CCC2CCCC2)cc1OC (configuration not stated) | -9 | -3 | 6 | / | / | / | / | /
COc1ccc(NC(=O)C2(C)Cc3c(-c4ccc5c(c4)OCO5)ccnc3O2)cn1 (configuration not stated) | 5 | 7 | 0 | / | / | / | / | /
Cc1ccc(S(=O)(=O)N(C)C[C@@H]2Oc3ccc(NC(=O)Cn4cnnn4)cc3C(=O)N([C@@H](C)CO)C[C@H]2C)cc1 | 3 | -5 | -5 | / | 2 | -6 | / | /
CC(C)(C)S(=O)N1Cc2cc(C(=O)NCc3ccc(Oc4ccccc4)cc3)nc(-c3cccc(-c4cc5ccccc5o4)c3)c2[C@H]1CCO (some centres not stated) | 2 | -2 | 8 | / | / | / | / | /
COc1ccc(/C=C/C(=O)c2ccc[nH]2)c(OC)c1OC | -9 | -2 | 0 | -23 | -7 | -3 | / | /
SMILES | NOD2 RIPK2 PPI | Granule exo inh | ABHD5-PLIN5 inh | TLR4 MyD88 comp | TLR9-MyD88 block | B2AR ag | NOD2 RIPK2 conf | NOD2 BLA counter
Cc1ccc2c(c1)C(=O)C(=O)N2CC1COc2ccccc2O1 (configuration not stated) | 24* | 17 | 13 | / | 6 | 17 | 12 | -5
COc1cccc(CN2CCC2(C)C(=O)Nc2ccc3c(c2)CCN3C(C)=O)c1F (configuration not stated) | -16 | -1 | -1 | / | / | / | / | /
CCc1cc2c(=O)nc3n(c2s1)Cc1ccccc1/C3=C(/O)c1ccccc1Cl | 31* | -4 | -1 | 0 | 16 | 9 | -1 | -5
CN(C)c1ccc(/C=C/c2cc[n+]([O-])cc2)cc1 | / | / | / | 7 | / | / | / | /
COc1ccc(Nc2nnc(SCC(=O)N3CC(=O)Nc4ccccc43)s2)cc1 | 27* | -11 | -2 | 3 | -1 | -29 | 3 | -8
O=C1N=c2ccccc2=C1c1sc(Nc2cccc(O)c2)nc1O | -1 | 20 | 3 | / | -15 | 7 | / | /
O=C(N=Nc1c(O)[nH]c2ccc([N+](=O)[O-])cc12)c1ccccc1Cl | 7 | -5 | -3 | / | -6 | -2 | / | /
O=C1c2cccc3c([N+](=O)[O-])ccc(c23)C(=O)N1O | 21* | 7 | -5 | / | 9 | -59 | 17 | 12*
O=C(C[C@H]1C[C@H](C(=O)N2CCOCC2)[C@@]2(CCC3CCCC3)c3[nH]c4cc(-c5ccco5)ccc4c3CCN2C1=O)NCCC1=CCCCC1 | 1 | 0 | 18 | / | -1 | 7 | / | /
COc1ccc(NC(=O)C(c2ccc(C(F)(F)F)cc2)n2c(=O)c(-c3cc4ccccc4[nH]3)nc3ccccc32)cc1 (configuration not stated) | 41* | 11 | -10 | / | / | / | 38* | 64*
COCC(=O)Nc1nc2n(n1)C(c1ccccc1)CC(c1ccc(OC)cc1)N2 (configuration not stated) | 28* | 0 | 2 | -2 | 13 | -6 | 26* | 26*
Fc1ccc(C2=Nc3cccc4cccc(c34)N2)cc1 | 3 | 1 | -1 | -9 | -9 | 8 | / | /
